Laboratory results: PubChem BioAssay AID1347416 (National Center for Advancing Translational Sciences (NCATS), 2020)
In all, about 4,100 compounds went through this assay and about 1,600 (39%) were called active. Another 25% or so got no clear call; they are omitted. Calls come from the whole dose curve; as a rule, active = well fitted inhibition curve with a large enough effect; inconclusive = small, poorly fitted or top-dose-only effect; inactive = no such curve, though single readings can be large or run the other way. The list shows a part of the results.

Experiment: qHTS Validation assay for Inhibitors of Plasmodium falciparum Dd2 growth in vitro; note: nearly all actives have a fitted effect of over 70% in size
Conditions: P. falciparum Dd2 in RBCs, SYBR Green growth, 72 h; series mostly up to 28.7 µM
How it was run: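 P. falciparum Dd2-infected red blood cells (2.5% hematocrit, 0.3% parasitemia) grown 72 h at 37 °C under 5% O2 with compounds in a titration, 29 uM to 0.5 nM final. Growth read as SYBR Green-1 fluorescence after ~16 h lysis; artesunate 300 nM as positive control.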
Potency is the fitted concentration of half-maximal effect.

| SMILES | Potency |
| --- | --- |
| O=S(=O)(c1ccc(F)cc1)N1CCN(C(=S)NCCc2ccccc2)CC1 | 5.96 µM (active) |
| CCCCc1cc(=O)oc2cc(C)cc(OCC(=O)Nc3cccnc3)c12 | 0.596 µM (active) |
| O=S(=O)(c1ccc2ccccc2c1)N1CCN(C(=S)Nc2ccccc2F)CC1 | 4.22 µM (active) |
| Cc1nn(-c2ccc(C(C)C)cc2)c(C)c1[C@@H]1C=C[C@@H](NCc2ccccc2)C1 | 21.7 µM (active) |
| CCSc1nnc(SCC(=O)c2c(N)n(C)c(=O)n(C)c2=O)s1 | inactive |
| CN(C)c1cc[n+](Cc2ccccc2)cc1 | 10.6 µM (active) |
| Cc1nc2ccc(C(=O)NCc3cc4n(n3)CCN(C(=O)N(C)C)C4)cc2o1 | inactive |
| CCN1CCN(Cc2ccc(NC(=O)c3cc(NC(=O)c4cc(-c5ccc(OC)cc5)n[nH]4)cc(OC)c3)cc2C(F)(F)F)CC1 | 0.168 µM (active) |
| Cn1cc(C(NS(=O)(=O)c2cccc3c2OCCO3)C2CC(O)C2)cn1 (stereo not given) | inactive |
| CC(=O)N1CCN([C@H]2[C@@H]3OC[C@@H](O3)[C@@H](NC(=O)Nc3ccc(F)cc3)[C@@H]2O)CC1 | inactive |
| O=C(Nc1cnc2ccccc2c1)c1cccc(-n2cnnn2)c1 | 2.66 µM (active) |
| CCN(C(=O)Cn1c(=O)n(Cc2ccc3c(c2)OCO3)c(=O)c2ccc(C(=O)NC3CCCCC3)cc21)c1cccc(C)c1 | 6.68 µM (active) |
| Cc1ccccc1C(=O)N1CCC2(CC1)NC(=O)N(c1ccc(F)cc1)N2 | inactive |
| O=C(Nc1cccc(C(F)(F)F)c1)c1nc2c(o1)CCN(Cc1cccc(F)c1)CC2 | inactive |
| O=C(c1cc(C(F)(F)F)[nH]n1)N1CC[C@@H](c2ccc(F)cc2)[C@H](O)C1 | inactive |
| COc1ccc(CN2C(=O)C(C)N(C(=O)c3c(F)cccc3F)c3ccccc32)cc1 (stereo not given) | 7.5 µM (active) |
| Cc1cccc(OCC(=O)N2CCC(c3n[nH]c(=O)n3-c3ccccc3)CC2)c1 | inactive |
| CCOC(=O)c1c(CNc2ccncc2)n(C)c2cc(Br)c(O)cc12 | 2.66 µM (active) |
| CCOC(=O)C1CCN(C(=O)c2cc(C(C)(C)C)nn2Cc2ccccc2)CC1 | 4.73 µM (active) |
| Cc1ccc(NC(=O)c2c(NC(=O)c3ccco3)sc3c2CCC(C(C)(C)C)C3)c(C)c1 (stereo not given) | inactive |

| SMILES | Potency |
| --- | --- |
| O=C1CO[C@H]2CCN(Cc3ccc(O)cc3)CC[C@@H]2N1c1ccccc1 | inactive |
| O=c1c(-c2ccccc2)n[nH]c2ccccc12 | inactive |
| N=c1n(CCN2CCCCC2)c2ccccc2n1CC(O)COc1ccc(Cl)cc1Cl (stereo not given) | 4.22 µM (active) |
| COc1ccc(CN2CC(Oc3ccccc3C(=O)NCc3ccccc3)C2)c(OC)c1 | 10.6 µM (active) |
| COc1ccc(Nc2cc(C)c3cc(NC(=O)c4cc(OC)cc(OC)c4)ccc3n2)cc1 | 0.75 µM (active) |
| CN(C)c1ccc(CN2CCC3(C2)C(=NC2CCCC2)NC(=O)N3c2cccnc2)cc1 (stereo not given) | inactive |
| CC(C)OCc1cc(CN2CCN(c3cccc(C(F)(F)F)c3)CC2)c(O)c2ncccc12 | 6.68 µM (active) |
| Cc1c(CN2CC(Oc3ccccc3C(=O)NCc3ccccc3)C2)cnn1C | 4.22 µM (active) |
| O=C1Nc2ccccc2C12Nc1ccccc1-c1nc3ccccc3n12 (stereo not given) | 6.68 µM (active) |
| COc1cc(/C=C(\C#N)c2nc3ccccc3[nH]2)ccc1OCc1ccc(F)cc1 | 5.31 µM (active) |
| CC(C)(C)CC(C)(C)c1ccc(O)c(Cc2ccc(Cl)cc2Cl)c1 | 1.68 µM (active) |
| CN1CCC(NCCC(c2ccc(F)cc2)c2ccc(Cl)cc2)CC1 (stereo not given) | 4.22 µM (active) |
| COc1ccccc1NC(=O)c1nn(C)c2c1CS(=O)(=O)c1ccccc1-2 | inactive |
| CC1(c2ccccc2)CC(c2ccccc2)=Nc2nonc2N1 (stereo not given) | 5.31 µM (active) |
| O=C(c1ccc([N+](=O)[O-])o1)N1CCN(c2nc3c(F)cc(F)cc3s2)CC1 | 5.96 µM (active) |
| Cc1ccc(CN2CCc3nc(C4CC4)nc(-c4ccc(O)cc4)c3CC2)cc1 | 4.73 µM (active) |
| O=C(NN1C(=O)C2C(C1=O)C1C=CC2C12CC2)c1cccnc1 (stereo not given) | inactive |
| Oc1cc(Nc2ccccc2)cc2cccnc12 | 6.68 µM (active) |
| CC(C)c1noc(-c2cccn3c(CNC(=O)c4ccc(F)cc4Cl)nnc23)n1 | inactive |
| CCOc1ccccc1C(=O)Nc1nc2c(s1)CC(C)CC2 (stereo not given) | inactive |

| SMILES | Potency |
| --- | --- |
| O=C(C1CC1)N1CCc2cc(Br)cc(S(=O)(=O)N3CCN(c4cccc(C(F)(F)F)c4)CC3)c21 | 4.73 µM (active) |
| COc1cc2nc(NCc3ccccc3Cl)n3nc(-c4cccnc4)nc3c2cc1OC | 2.11 µM (active) |
| Cc1ccccc1C(=O)NC(CC(C)C)C(=O)OCC(=O)c1c(N)n(C)c(=O)n(C)c1=O (stereo not given) | 2.66 µM (active) |
| COc1ccc2cc3cc(C(=O)NCCC(C)C)oc3nc2c1 | inactive |
| Cc1ccc(-c2nnc3ccc(-c4ccoc4)nn23)nc1 | inactive |
| O=C(Nc1ccc2c(c1)C(=O)N1CCC[C@H]1C(=O)N2)c1cc(-c2ccccc2)n[nH]1 | inactive |
| O=S(=O)(c1ccc2ccccc2c1)N1CCN(C(=S)Nc2ccc(F)c(Cl)c2)CC1 | 1.06 µM (active) |
| COc1cc(/C=C(\C#N)c2nc3ccccc3[nH]2)cc(Cl)c1OCc1ccccc1Cl | 5.31 µM (active) |
| O=C(c1ccccc1F)N1CCC2(CC1)COc1ccccc1CN2 | 4.33 µM (active) |
| O=C(N[C@H]1CO[C@H]2[C@@H]1OC[C@@H]2n1cc(-c2ccccc2)nn1)c1ccc(C(F)(F)F)cc1 | inactive |
| COc1cccc(-c2noc(CCCc3nc(-c4cccnn4)no3)n2)c1 | inactive |
| CCO[C@H]1OC(C(=O)N2CCN(Cc3ccc4c(c3)OCO4)CC2)=C[C@@H](c2cn(C(C)=O)c3ccccc23)[C@@H]1CCCO | 8.41 µM (active) |
| COc1ccc(C2c3[nH]c4ccccc4c3C[C@H]3C(=O)N(C4CCN(Cc5ccccc5)CC4)CC(=O)N23)c(OC)c1 (stereo not given in full) | 2.37 µM (active) |
| CC1=C[C@@H](CNCc2cccnc2)[C@H](C(C)C)C[C@H]1Cc1nnc(-c2ccc(N(C)C)cc2)o1 | 5.31 µM (active) |
| COc1ccccc1CNC(=O)[C@@H](C)C1CC[C@@]2(C)CC[C@H](NC(=O)c3cncnc3)[C@@H](C)[C@@H]2[C@H]1O (stereo not given in full) | 2.37 µM (active) |
| COc1cc(O)c(C(CCN2CCCCC2)c2cc(OC)c(OC)c(OC)c2)c(OC)c1 (stereo not given) | 2.66 µM (active) |
| CC1=C[C@@H](CNCc2cccnc2)[C@H](C(C)C)C[C@H]1Cc1nnc(-c2ccc([N+](=O)[O-])cc2)o1 | 5.31 µM (active) |
| CCc1cc2c(Sc3nc4ccccc4s3)ncnc2s1 | 1.5 µM (active) |
| COc1cc(O)c(C(CCN2CCCCC2)c2ccc(N(C)C)cc2)c(OC)c1 (stereo not given) | 2.66 µM (active) |
| CC1Oc2ccc(NC(=O)c3ccc(Cl)c(Cl)c3)cc2CN(Cc2ccccc2F)C1=O (stereo not given) | inactive |
